Experimental data from PubChem BioAssay AID1445 (SRMLSC, 2008).
The campaign covered roughly 220,000 compounds. About 910 (0.41%) were called active. The sample holds actives, similar compounds and a random draw of the others, so the mix is not that of the screen.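 Rule for the calls: active = primary inhibition above the hit cutoff, then over 50% inhibition at one or more dose response concentrations (cut at about 23% in these data, passing the limit was not always enough); inconclusive = conflicting primary data, or primary hits not chosen for dose response; inactive = low primary inhibition, or under 50% at every dose.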 Potency and affinity values are given separately.

biological target: Aminopeptidase N (Plasmodium falciparum (isolate 3D7)) (UniProt O96935); assay: malaria alanyl aminopeptidase activity blockers – biochemical, fluorogenic H-Leu-NHMec substrate, 1536-well (AID 1445); conditions: recombinant M1AAP, H-Leu-NHMec fluorogenic kinetic assay; at 30 µM, stronger effect = higher value unless noted;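 note: plate controls were DMSO full reaction for no effect and no enzyme background for full effect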
Sequence (O96935 whole entry, looked up): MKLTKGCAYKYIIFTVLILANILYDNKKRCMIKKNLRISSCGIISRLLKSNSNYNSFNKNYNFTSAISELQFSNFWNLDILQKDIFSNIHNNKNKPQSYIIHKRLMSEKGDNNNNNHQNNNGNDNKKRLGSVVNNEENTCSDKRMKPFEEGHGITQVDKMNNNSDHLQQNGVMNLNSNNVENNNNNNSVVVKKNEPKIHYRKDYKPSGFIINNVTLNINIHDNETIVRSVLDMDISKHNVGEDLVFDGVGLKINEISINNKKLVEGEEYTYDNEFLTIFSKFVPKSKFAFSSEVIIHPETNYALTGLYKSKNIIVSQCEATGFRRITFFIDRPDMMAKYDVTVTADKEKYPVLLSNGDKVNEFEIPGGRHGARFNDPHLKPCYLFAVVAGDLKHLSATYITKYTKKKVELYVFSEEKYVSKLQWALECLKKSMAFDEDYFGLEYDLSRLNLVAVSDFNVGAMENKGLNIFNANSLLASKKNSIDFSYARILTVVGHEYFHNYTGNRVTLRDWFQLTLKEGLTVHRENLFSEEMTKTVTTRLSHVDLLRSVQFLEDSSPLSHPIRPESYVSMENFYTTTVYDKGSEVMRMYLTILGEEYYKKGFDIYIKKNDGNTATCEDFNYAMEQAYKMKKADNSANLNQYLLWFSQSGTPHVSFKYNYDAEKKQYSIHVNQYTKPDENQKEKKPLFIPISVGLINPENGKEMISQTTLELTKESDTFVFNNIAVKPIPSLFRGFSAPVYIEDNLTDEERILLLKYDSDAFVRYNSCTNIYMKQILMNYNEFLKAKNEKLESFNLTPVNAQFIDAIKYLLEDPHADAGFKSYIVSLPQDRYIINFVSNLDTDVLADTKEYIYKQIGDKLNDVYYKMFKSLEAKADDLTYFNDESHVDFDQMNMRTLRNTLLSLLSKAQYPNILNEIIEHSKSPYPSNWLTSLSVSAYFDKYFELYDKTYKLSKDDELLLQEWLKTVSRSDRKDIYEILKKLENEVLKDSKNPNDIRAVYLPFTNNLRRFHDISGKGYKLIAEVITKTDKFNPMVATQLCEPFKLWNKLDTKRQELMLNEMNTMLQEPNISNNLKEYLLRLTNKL

Row | SMILES | inhibition
1 | CSc1nnnn1-c1ccc(C(=O)O)cc1 | 5.73% (inactive)
2 | COc1ccc(-c2nn(-c3ccccc3)cc2/C=C/C(=O)OCC(=O)Nc2cccc(C#N)c2)cc1 | 0.99% (inactive)
3 | CC(C)C1C(C#N)=C(N)Oc2n[nH]c(-c3cccs3)c21 (stereo unspecified) | 5.75% (inactive)
4 | CCCOc1ccc(C2c3c(oc4ccccc4c3=O)C(=O)N2CCCN2CCOCC2)cc1 (stereo unspecified) | 4.5% (inactive)
5 | CCOc1ccccc1Nc1nnc(SCC(=O)Nc2ccc3[nH]c(=O)[nH]c3c2)s1 | 1.06% (inactive)
6 | O=C(CSc1nc2nc(-c3cccs3)cc(C(F)(F)F)c2c(=O)[nH]1)Nc1ccc(F)c(F)c1 | 12.9% (inactive)
7 | O=C(NCC(c1cccs1)N1CCOCC1)c1ccc(Cl)s1 (stereo unspecified) | 7.44% (inactive)
8 | C=CCn1c(SCC(=O)C23CC4CC(CC(C4)C2)C3)nc(O)cc1=O | 5.12% (inactive)
9 | CCN1CCN(CC(=O)N/N=C/c2ccc(F)cc2F)CC1 | 15.6% (inactive)
10 | OC1CCN(c2ncnc3c2nnn3Cc2c(F)cccc2Cl)CC1 | -1.3% (inactive)
11 | O=C(CSc1ncnc2scc(-c3ccccc3)c12)Nc1ccc(C(=O)O)cc1 | 7.21% (inactive)
12 | Nc1nc(SCC(=O)Nc2cc(-c3ccccc3)nn2-c2ccccc2)n[nH]1 | 26.4% (active)
13 | CCn1cc(CNC(=O)CSc2nc(-c3ccc(OC)c(OC)c3)cc(C(F)(F)F)n2)c(C)n1 | 8.78% (inactive)
14 | CCOc1ccc(N(CC(=O)Nc2ccccc2C(=O)NCc2ccco2)S(C)(=O)=O)cc1 | 23.4% (active)
15 | COc1cc(OC)cc(-c2nnc(SCC(=O)N(Cc3ccccc3)C(C)(C)C)o2)c1 | 1.01% (inactive)
16 | O=C(NN1C(=O)/C(=C/C=C/c2ccco2)SC1=S)c1ccncc1 | 17.5% (inactive)
17 | COc1ccccc1/C=N/NC(=O)c1sc(C)nc1C | 5.02% (inactive)
18 | O=C(/C(=C/O)N=Nc1ccccc1)c1ccncc1 | 18.4% (inactive)
19 | Cc1csc(SCC(=O)Nc2cccc(S(=O)(=O)N3CCOCC3)c2)n1 | 0% (inactive)

Row | SMILES | inhibition
20 | Cn1c(SCC(=O)N2CCOCC2)nnc1-c1ccc(NC(=O)c2ccccc2F)cc1 | 3.9% (inactive)
21 | CCc1cccc(CC)c1NC(=O)c1ccc(-n2cncn2)nc1 | 3.55% (inactive)
22 | CCCC1=[N+](CC(C)=O)CCn2c(C)ccc21 | 6.47% (inactive)
23 | O=C(Nc1cccc(S(=O)(=O)N2CCCCC2)c1)c1ccccc1NS(=O)(=O)c1ccc(F)cc1 | 11.5% (inactive)
24 | CCCc1nnc(NC(=O)NCCN2C(=O)C3C4C=CC(C4)C3C2=O)s1 (stereo unspecified) | 0.7% (inactive)
25 | CCOc1ccc(S(=O)(=O)Nc2ccc(C(=O)NN)cc2)cc1 | 4.26% (inactive)
26 | Cc1cccc(C)c1NS(=O)(=O)c1ccc(OCCNS(C)(=O)=O)cc1 | -0.18% (inactive)
27 | COc1ccccc1-c1n[nH]c(=S)n1-c1ccccc1 | 2.6% (inactive)
28 | O=C(CCCC(=O)N(CC(=O)NC1CCCC1)Cc1ccc2c(c1)OCO2)Nc1ccccn1 | 8.73% (inactive)
29 | CCC1=NN2C(=N)/C(=C\c3cccn3-c3cccc(Cl)c3)C(=O)N=C2S1 | 7.8% (inactive)
30 | CCCCC1NC(C(=O)O)CS1 (stereo unspecified) | -4.57% (inactive)
31 | O=C(NNC(=O)c1ccc2ccccc2c1O)c1ccccc1Cl | 25.2% (active)
32 | O=C(Cc1sc(Nc2ccccc2)nc1-c1ccccc1)NCc1ccccc1 | 7.32% (inactive)
33 | CC1=CN2C(=N)/C(=C/c3ccco3)C(=O)N=C2S1 | 11% (inactive)
34 | O=c1[nH]c(Cc2ccccc2Cl)nc2ccccc12 | -2.4% (inactive)
35 | c1ccc(CCCCNCC2COc3ccccc3O2)cc1 (stereo unspecified) | 0.11% (inactive)
36 | c1coc(-c2nc3nc4ccccc4nc3n2CC2CCCO2)c1 (stereo unspecified) | 26% (active)
37 | CC(=O)c1ccc(NC(=S)NC(NC(=O)c2ccco2)C(Cl)(Cl)Cl)cc1 (stereo unspecified) | 11.3% (inactive)
38 | Cc1nc(-c2ccccc2O)n(-c2ccccc2)n1 | 14.8% (inactive)

Row | SMILES | inhibition
39 | O=[N+]([O-])c1ccc(Cl)c(-c2ccc(/C=N/c3c(-c4ccco4)nc4ccccn34)o2)c1 | 6.65% (inactive)
40 | CCCc1cc(=O)oc2cc(C)cc(OCc3nn[nH]n3)c12 | 17.7% (inactive)
41 | O=c1[nH]c(SCc2ccccc2Cl)nc2c1CCCC2 | -3.65% (inactive)
42 | O=C(Cc1cccs1)Nn1c(Cc2cccs2)nc2ccccc2c1=O | 10.8% (inactive)
43 | O=C(/C=C/c1ccccc1Cl)N(Cc1ccccc1)C1CCS(=O)(=O)C1 (stereo unspecified) | 0.49% (inactive)
44 | COc1ccc(NC(=O)Nc2cccc(Cl)c2Cl)c(OC)n1 | 4.95% (inactive)
45 | Cc1ccc(S(=O)(=O)N2CCCC2C(=O)Nn2cnnc2)cc1 (stereo unspecified) | -0.66% (inactive)
46 | Cc1sc2nc3c(C(=O)N4CCCC4)cc(C(=O)c4ccccc4O)cn3c(=O)c2c1C | 17.2% (inactive)
47 | COc1cccc(-c2nnc(SCN3C(=O)c4ccccc4C3=O)n2C)c1 | -1.36% (inactive)
48 | COc1ccc(C2c3[nH]c4ccccc4c3CCN2C(=O)c2ccc(=O)n(C)n2)c(F)c1 (stereo unspecified) | -6.53% (inactive)
49 | CCn1nnnc1SCC(=O)Nc1ccc(OCc2ccccc2)cc1 | 7.63% (inactive)
50 | Cc1c(Cl)cccc1NC(=O)CCC(=O)N/N=C/c1ccc[nH]1 | 6.91% (inactive)
51 | NC(=O)CSc1nc2scc(-c3ccco3)c2c(=O)n1-c1ccccc1 | 18% (inactive)
52 | COCCCN1C(=O)c2[nH]nc(-c3cc(C)cc(C)c3O)c2C1c1ccc(O)c(OC)c1 (stereo unspecified) | 6.71% (inactive)
53 | COc1cc(CCC(=O)OCC(=O)Nc2ccccc2C(C)C)cc(OC)c1OC | -3.32% (inactive)
54 | COc1cc(/C=C/C(=O)O)cc(S(=O)(=O)Nc2ccc3c(c2)OCO3)c1OC | 10.2% (inactive)
55 | O=c1[nH]c2ccc(NC(=S)NCc3ccccc3)cc2[nH]1 | -4.38% (inactive)
56 | Cc1ccc2[nH]c(=O)c(CN(CC3COCCO3)C(=O)Nc3ccccc3C)cc2c1 (stereo unspecified) | 13.8% (inactive)
